Most compounds without a hit are left out; they make up all but 2.3% or so of the library.
Abeta rescue – restores growth of yeast expressing A-beta42 peptide; yeast expressing A-beta42, growth rescue, OD600, 48 h; response scale: 0% DMSO, 100% iron-clioquinol control; Potency, µM (series often up to 46.1 µM), usual class: activators; 0.063% of 410,000 active; note: potency is the fitted concentration of half-maximal effect; nearly all actives have a fitted effect of over 55% in size
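Yeast A-beta toxicity model in growth medium with pinned compounds, 48 h at 30 C; growth read as absorbance at 600 nm. Normalized to FeCl3/clioquinol equimolar mix (positive) and DMSO (negative).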
TDP-43 yeast inh – rescues yeast growth from TDP-43 toxicity. AID 652104. 1.8% of 410,000 active. TDP-43 expressing yeast growth rescue, BacTiter-Glo, 24 h. Potency, µM (doses to about 46.1 µM), without a hit: at the highest dose growth rescue (activation), most hits filed as activators; note: potency is the fitted concentration of half-maximal effect; % of control where 0% means no effect; nearly all actives have a fitted effect of over 50% in size
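Readout is BacTiter-Glo luminescence of cell growth, so inhibitors register as activators. TDP-43-expressing yeast at OD600=0.02 in galactose medium, after raffinose pregrowth to mid-log, were incubated with compound for 24 hr at 30 deg C.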
CCT modulator – modulators of cytosolic chaperonin (CCT/TRiC) activity; activity change, % (no concentration beside the values), hits read low; 0.3% of 360,000 active; purified chaperonin ATPase assay, HTRF ADP detection, 30 min; in the data active = activity change below about -30%; note: % is set by controls: 0 for no effect and ±100 for the full control effect
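ATPase activity: ADP formed was measured by HTRF Transcreener (665/615 nm ratio) after 30 min at 37 deg C with 10 uM ATP. Compounds screened at one 76 uM concentration against 40 or 20 nM TRiC in Tris pH 7.4/KCl/MgCl2/DTT buffer.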
Mm-Cpn inhibitor – inhibitors of Methanococcus maripaludis chaperonin TRiC (MmCpn) | Potency, µM (series often up to 76.9 µM), for the others: at the top dose activity, negative = inhibition, actives largely listed as inhibitors | AID 504842 | purified Mm-Cpn ATPase, ADP Transcreener TR-FRET | 0.031% of 330,000 active; note: potency is the fitted concentration of half-maximal effect; % is set by controls: 0 for no effect and ±100 for the full control effect; nearly all actives have a fitted effect of over 80% in size
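Purified archaeal Mm-CPN (25nM final) preincubated 10 min at 37degC with compound, then 10uM ATP for 30 min at 37degC; ADP measured by HTRF Transcreener TR-FRET; buffer 30 mM TRIS pH 7.4, 100mM KCl, 5mM MgCl2, 1mM DTT.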
FUS yeast rescue – FUS proteinopathy suppression in yeast; S. cerevisiae FUS-expressing, growth rescue, OD600, 24 h; Potency, µM (series often up to 76.6 µM), most hits filed as activators; 0.24% of 390,000 active; AID 1347120;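 note: potency is the fitted concentration of half-maximal effect; plate controls were DMSO vehicle for no effect and reference control for full effect; nearly all actives have a fitted effect of over 55% in size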
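Read-out: OD at 600 nm after 24hr at 30C, reporting rescue of FUS-induced yeast toxicity. Cells at OD 0.005 in galactose (2%) minimal medium; compounds tested in a dilution series; CP55940 titration from 92uM final as control.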
aSyn yeast inh – alpha-synuclein toxicity inhibition in yeast | Yeast expressing alpha-synuclein, growth rescue, BacTiter-Glo, 24 h | AID 652106 | Potency, µM (titrated, usually from 46.1 µM), for inactives: top-dose growth rescue (activation), hits mostly activators | 0.14% of 370,000 active; note: potency is the fitted concentration of half-maximal effect; % of control where 0% means no effect; nearly all actives have a fitted effect of over 65% in size
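Rescue of yeast growth: cells expressing toxic alpha-synuclein, induced in galactose at OD600 0.02, incubated with compound 24 h at 30 C. ATP luminescence quantified growth; inhibitors of toxicity appear as activators.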
Active calls of the source: *; i = inactive; u = inconclusive; x = no result given; ! = not confirmed by another sample; [ ] = another dose, or the depositor's remark. Unless noted, calls come from the whole dose curve; as a rule, active = well fitted curve in the direction sought with a large enough effect; inconclusive = small, poorly fitted or top-dose-only effect, or another doubt; inactive = no such curve, though single readings can be large; an effect the other way counts as inactive or inconclusive.

SMILES	Abeta rescue	TDP-43 yeast inh	CCT modulator	Mm-Cpn inhibitor	FUS yeast rescue	aSyn yeast inh
C/C=C/c1ccccc1OCCCN1CCC(C(O)(c2ccccc2)c2ccccc2)CC1	x	x	x	x	i	x
S=c1[nH]c2ccccc2n2c(=S)[nH]nc12	i	u	1	u	i	-4%
COc1ccc(C)cc1S(=O)(=O)n1c([N+](=O)[O-])cnc1C	i	-8%	-79*	-6%	i	-3%
Cc1cc(Nc2nnnn2-c2ccccc2)n(-c2ccccc2)n1	i	-6%	0	0%	i	-1%
CC(Oc1ccccc1)C(=O)Nc1ccc(OCc2cc(=O)n3ccsc3n2)cc1 (stereo not given)	i	16µM*	x	x	i	x
CCCCn1c(=O)c(C(=O)OCC)c(O)c2ccccc21	i	16µM*	-4	-2%	u	7%
O=C(CCS(=O)(=O)c1nc(-c2ccc3c(c2)OCO3)cc(C(F)(F)F)n1)Nc1ccccc1F	i	22µM*	x	x	i	x
COc1ccc(NC(=O)c2cnn(-c3ccc(F)cc3F)c2C2CCN(C(=O)OC(C)(C)C)CC2)cc1Cl	i	16%	x	x	13µM*	x
Cc1c[nH]c2cccc(-c3c(Cl)cccc3Cl)c12	x	x	x	x	i	x
CCOc1ccc(/C=C/c2nc(C#N)c(N3CCC(C)CC3)o2)cc1	i	u	x	x	i	x
Cc1ccc(C)c(NC(=O)c2nnn(Cc3ccc(F)cc3Cl)c2N)c1	i	9%	x	x	i	x
Nc1nccc(-c2cccs2)n1	i	12%	2	-3%	i	-12%
Cn1cnc([N+](=O)[O-])c1S(=O)(=O)c1cccc(Cl)c1	i	13µM*	-2	-3%	i	4%
N#C/C=C1\n2c(nc3ccccc32)OC12CCCCC2	i	16µM*	1	0%	i	-2%
O=C(Nc1ccccc1)N1CCN(c2nc3ccccc3s2)CC1	i	22µM*	1	1%	i	6%
O=S(=O)(Nc1ncnc2sc3c(c12)CCC3)c1ccc2ccccc2c1	i	-10%	2	0%	u	-37%
Cn1ncc(C(=O)Nc2ccc(OC(F)(F)F)cc2)c1-n1cccc1	i	13µM*	4	0%	i	9%
Cc1[nH]n(-c2ccccc2)c(=O)c1C=Nc1cccc2cccnc12	i	22µM*	-2	1%	x	-2%
COc1ccccc1C(=O)OCC(=O)Nc1ccc(N2CCCCC2)cc1	x	x	x	x	x	-1%
Cc1ccc(SCCNC(=S)Nc2ccc(C)c(C)c2)cc1	i	5%	-1	2%	i	-1%
O=S(=O)(NCc1cccs1)c1ccc(Br)cc1	i	13%	1	u	i	1%
Cc1cc(C)nc(NC(=S)N2CCN(c3ccc(Cl)c(Cl)c3)CC2)c1	x	x	x	x	i	x
CC1(C)Cc2ccccc2-c2nc3ccccc3c(=O)n21	i	13µM*	-3	1%	i	2%
COc1cccc(COC(=O)c2nn(-c3ccccc3)nc2N)c1	i	35µM*!	-3	1%	i	-4%
O=C(Nc1nc2ccccc2s1)C1c2ccccc2Oc2ccccc21	i	10µM*	0	-2%	i	-15%
SMILES	Abeta rescue	TDP-43 yeast inh	CCT modulator	Mm-Cpn inhibitor	FUS yeast rescue	aSyn yeast inh
NS(=O)(=O)c1ccc(CNS(=O)(=O)c2cc(Cl)ccc2Cl)cc1	i	-18%	-38*	2%	i	-8%
N#Cc1nc(COc2cccc(Cl)c2)oc1N1CCCC1	i	14µM*	-2	1%	i	8%
COc1ccc(OC)c2c1C(=O)c1ccccc1C2=O	i	25µM*	2	-4%	i	-5%
CC(C)CNC(=S)N1CCN(c2nc(-c3ccc(Cl)cc3)cs2)CC1	u	x	-3	-4%	i	-7%
COC(=O)[C@]12C[C@H](CC(=O)NCc3cccc4ccccc34)C(=O)N(Cc3cccc4ccccc34)C1=C[C@H](COCc1ccccc1)O[C@@H]2C	x	x	x	x	i	x
N#Cc1cn(CCOc2ccc(F)cc2)c2ccccc12	u	20µM*	-4	1%	i	28%
O=C(CSc1cccc[n+]1[O-])c1ccccc1Br	u	35µM*	-6	1%	i	u
O=C(O)c1ccc(C=C(c2nc3ccccc3s2)c2nc3ccccc3s2)cc1	i	-16%	-3	1%	i	12%
CN(CC(=O)Nc1ccc(Cl)c(C(F)(F)F)c1)C(=O)c1ccc(N2CCOCC2)c([N+](=O)[O-])c1	i	-22%	1	0%	32µM*	3%
Cc1cc(O)c(NC(=O)c2cc([N+](=O)[O-])ccc2Cl)cc1C	i	14µM*	-1	0%	i	-3%
COc1ccccc1N1CCN(C(=O)c2cc(-c3ccc(C)c(F)c3)on2)CC1	i	35µM*	x	x	i	x
CN(C)c1ccc(CC2CCc3ccccc32)cc1 (stereo not given)	x	x	x	x	x	1%
Cc1nn2c(=O)cc(COC(=O)c3ccc(NC(=O)COc4ccccc4F)cc3)nc2s1	i	6%	x	x	i	x
CCCCCCOc1ccc(C2C(=O)N(C3CCCCC3)CC(=O)N2CCC)cc1 (stereo not given)	i	16%	x	x	i	x
CCOc1cc(C)c(Cl)cc1S(=O)(=O)NCc1ccc2c(c1)OCO2	i	14µM*	0	2%	i	11%
COc1ccccc1N(CC(O)COc1ccc(C)cc1)S(=O)(=O)c1ccccc1 (stereo not given)	i	0%	-3	-1%	x	u
Nc1nc(Cl)cc(N2CCC(c3cc(-c4ccc(Cl)cc4Cl)n[nH]3)CC2)n1	i	-51%	2	1%	13µM*	17%
COC(=O)C1CN(CCc2ccccc2)CCS(=O)(=O)N1Cc1ccccc1F (stereo not given)	x	x	x	x	i	x
Cc1ccc(CNc2cc(C)nc3nc(-c4cccc(C)c4)nn23)cc1	i	20µM*	x	x	i	-4%
N#Cc1c(-c2ccccc2)nc2n(c1=O)CCS2	i	35µM*	-1	-3%	i	13%
Cc1cccc(C)c1OCCOC(=O)c1n[nH]c2ccccc12	u	-12%[1.82 µM]	0	-5%	i	2%
C#CCN1C(=O)[C@]2(NCCc3c2[nH]c2ccc(OC)cc32)c2ccccc21	x	x	x	x	i	x
Cn1c(=O)oc2cc(S(=O)(=O)N3CCN(C(=O)C4CCCO4)CC3)ccc21 (stereo not given)	x	x	x	x	i	x
CCOC(=O)c1noc2ncnc(N3CCN(c4ccccc4OC)CC3)c12	i	u	x	x	u	x

High-throughput results: PubChem BioAssay, National Center for Advancing Translational Sciences (NCATS)
